A number with no mark means an inactive call. Results filed as inconclusive are left out. A call without a number means that no potency is given here. The source made the active and inactive calls. Calls come from the whole dose curve; as a rule, active = well fitted curve in the direction sought with a large enough effect in the repeat runs; inconclusive = weak or mixed curves; inactive = no such curve, though single readings can be large; an effect the other way counts as inactive or inconclusive.
Legend:
[1] = qHTS RealTime-Glo MT Cell Viability Assay in HEK293 cells - 16 hour (AID 1224872); note: nearly all actives have a fitted effect of over 50% in size; note: potency is the fitted concentration of half-maximal effect
How it was run: (§1)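 HEK293 cells were seeded at 600 cells/well together with NanoLuc luciferase and cell-permeant prosubstrate, preincubated 5 h at 37 C/5% CO2, then given compound in DMSO by pintool. Luminescence from viable-cell prosubstrate reduction was read repeatedly over 40 h.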

[2] = qHTS RealTime-Glo MT Cell Viability Assay in HepG2 cells - 8 hour (AID 1224873); note: nearly all actives have a fitted effect of over 55% in size
How it was run: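 HepG2 cells mixed with RealTime-Glo MT reagents (NanoLuc plus cell-permeant prosubstrate) were seeded at 600 cells/well, incubated 5 h at 37 C/5% CO2, then pinned with compounds in DMSO; nonlytic luminescence tracked viability during 40 h treatment.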

[3] = qHTS RealTime-Glo MT Cell Viability Assay in HEK293 cells - 40 hour (AID 1224874); settings: RealTime-Glo luminescence; max response: hits give low values; note: nearly all actives have a fitted effect of over 50% in size; note: potency is the fitted concentration of half-maximal effect
How it was run: (§2)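 HEK293 + NanoLuc + prosubstrate, 600 cells/well; 5 h, 37 C/5% CO2; compound 23 nL in DMSO by pintool; 37 C; luminescence read at 0, 8, 16, 24, 32 and 40 h time points.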

[4] = A CellTox Green Cytotoxicity Assay to monitor cytotoxicity in HEK293 cells - 24 hour (AID 1224875); note: nearly all actives have a fitted effect of over 45% in size; note: potency is the fitted concentration of half-maximal effect
How it was run: (§3)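 Tox21 screen in HEK293: membrane-impermeant cyanine dye fluoresces on binding dead-cell DNA; compound pinned 5 h post-seeding, plates held at 37 C, signal read repeatedly through 40 h.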

[5] = A CellTox Green Cytotoxicity Assay to monitor cytotoxicity in HepG2 cells - 16 hour (AID 1224876); note: nearly all actives have a fitted effect of over 45% in size
How it was run: (§4)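 Measurements at 0, 8, 16, 24, 32 and 40 h of treatment captured CellTox Green fluorescence in HepG2 cells that had been co-plated with reagent and preincubated 5 h at 37 C/5% CO2.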

[6] = qHTS RealTime-Glo MT Cell Viability Assay in HepG2 cells - 32 hour (AID 1224877); note: nearly all actives have a fitted effect of over 55% in size
How it was run: (§5)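 HepG2 cells were seeded at 600 cells/well together with NanoLuc luciferase and a cell-permeant prosubstrate, preincubated 5 h at 37 C/5% CO2, then pin-dosed with compounds in DMSO. Nonlytic luminescence from viable cells was read at each time point.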

[7] = A CellTox Green Cytotoxicity Assay to monitor cytotoxicity in HepG2 cells - 24 hour (AID 1224878); note: nearly all actives have a fitted effect of over 45% in size; note: potency is the fitted concentration of half-maximal effect
How it was run: as §4

[8] = A CellTox Green Cytotoxicity Assay to monitor cytotoxicity in HepG2 cells - 40 hour (AID 1224879); note: nearly all actives have a fitted effect of over 40% in size; note: potency is the fitted concentration of half-maximal effect
How it was run: as §4

[9] = qHTS RealTime-Glo MT Cell Viability Assay in HEK293 cells - 0 hour (AID 1224880); note: nearly all actives have a fitted effect of over 45% in size; note: potency is the fitted concentration of half-maximal effect
How it was run: as §2

[10] = A CellTox Green Cytotoxicity Assay to monitor cytotoxicity in HEK293 cells - 32 hour (AID 1224881); note: nearly all actives have a fitted effect of over 40% in size; note: potency is the fitted concentration of half-maximal effect
How it was run: as §3

[11] = A CellTox Green Cytotoxicity Assay to monitor cytotoxicity in HepG2 cells - 0 hour (AID 1224882); note: nearly all actives have a fitted effect of over 35% in size
How it was run: as §4

[12] = A CellTox Green Cytotoxicity Assay to monitor cytotoxicity in HepG2 cells - 32 hour (AID 1224883); note: nearly all actives have a fitted effect of over 50% in size; note: potency is the fitted concentration of half-maximal effect
How it was run: as §4

[13] = A CellTox Green Cytotoxicity Assay to monitor cytotoxicity in HEK293 cells - 8 hour (AID 1224884); note: nearly all actives have a fitted effect of over 35% in size
How it was run: as §3

[14] = qHTS RealTime-Glo MT Cell Viability Assay in HepG2 cells - 16 hour (AID 1224885); note: nearly all actives have a fitted effect of over 50% in size
How it was run: as §5

[15] = qHTS RealTime-Glo MT Cell Viability Assay in HEK293 cells - 24 hour (AID 1224886); note: nearly all actives have a fitted effect of over 50% in size; note: potency is the fitted concentration of half-maximal effect
How it was run: as §1

[16] = qHTS RealTime-Glo MT Cell Viability Assay in HEK293 cells - 8 hour (AID 1224887); note: nearly all actives have a fitted effect of over 50% in size; note: potency is the fitted concentration of half-maximal effect
How it was run: as §2

[17] = A CellTox Green Cytotoxicity Assay to monitor cytotoxicity in HEK293 cells - 16 hour (AID 1224888); note: nearly all actives have a fitted effect of over 35% in size
How it was run: as §3

[18] = qHTS RealTime-Glo MT Cell Viability Assay in HepG2 cells - 0 hour (AID 1224889); note: nearly all actives have a fitted effect of over 50% in size; note: potency is the fitted concentration of half-maximal effect
How it was run: as §5

[19] = A CellTox Green Cytotoxicity Assay to monitor cytotoxicity in HepG2 cells - 8 hour (AID 1224890); note: nearly all actives have a fitted effect of over 45% in size
How it was run: as §4

CCCCOC(=O)/C=C\C(=O)OCCCC
Potency [1]: inactive | Potency [2]: inactive | max response [3]: -0.0674% | Potency [4]: inactive | Potency [5]: inactive | Potency [6]: inactive | Potency [7]: inactive | Potency [8]: inactive | Potency [9]: inactive | Potency [10]: inactive | Potency [11]: inactive | Potency [12]: inactive | Potency [13]: inactive | Potency [14]: inactive | Potency [15]: inactive | Potency [16]: inactive | Potency [17]: inactive | Potency [18]: inactive | Potency [19]: inactive

Cc1cc(NC(=O)C(=O)O)cc(C)c1Oc1ccc(O)c2c1CCC2
Potency [1]: inactive | Potency [2]: inactive | max response [3]: -8.77% | Potency [4]: inactive | Potency [5]: inactive | Potency [6]: inactive | Potency [7]: inactive | Potency [8]: inactive | Potency [9]: inactive | Potency [10]: inactive | Potency [11]: inactive | Potency [12]: inactive | Potency [13]: inactive | Potency [14]: inactive | Potency [15]: inactive | Potency [17]: inactive

Cc1cc(O)ccc1N
Potency [1]: 49.2 µM (active) | Potency [3]: 43.9 µM (active) | Potency [4]: 34.9 µM (active) | Potency [5]: inactive | Potency [6]: inactive | Potency [7]: inactive | Potency [8]: inactive | Potency [9]: 12.4 µM (active) | Potency [10]: 34.9 µM (active) | Potency [11]: inactive | Potency [12]: inactive | Potency [13]: inactive | Potency [14]: inactive | Potency [15]: 55.3 µM (active) | Potency [16]: 43.9 µM (active) | Potency [17]: inactive | Potency [18]: inactive | Potency [19]: inactive

O=[N+]([O-])c1cccc(Cl)c1Cl
Potency [1]: inactive | Potency [2]: inactive | max response [3]: -16.4% | Potency [5]: inactive | Potency [6]: inactive | Potency [7]: inactive | Potency [8]: inactive | Potency [9]: inactive | Potency [11]: inactive | Potency [12]: inactive | Potency [13]: inactive | Potency [14]: inactive | Potency [15]: inactive | Potency [16]: inactive | Potency [17]: inactive | Potency [18]: inactive | Potency [19]: inactive

C[C@H](CCC(=O)O)[C@H]1CC[C@H]2[C@@H]3[C@H](O)C[C@@H]4C[C@H](O)CC[C@]4(C)[C@H]3CC[C@]12C
Potency [2]: inactive | Potency [4]: inactive | Potency [5]: inactive | Potency [6]: inactive | Potency [7]: inactive | Potency [8]: inactive | Potency [9]: inactive | Potency [10]: inactive | Potency [11]: inactive | Potency [12]: inactive | Potency [13]: inactive | Potency [14]: inactive | Potency [16]: inactive | Potency [17]: inactive | Potency [18]: inactive | Potency [19]: inactive

S=C(S)NCCNC(=S)S
Potency [1]: inactive | Potency [2]: inactive | max response [3]: -4.71% | Potency [4]: inactive | Potency [5]: inactive | Potency [7]: inactive | Potency [8]: inactive | Potency [9]: inactive | Potency [10]: inactive | Potency [11]: inactive | Potency [12]: inactive | Potency [15]: inactive | Potency [16]: inactive | Potency [17]: inactive | Potency [18]: inactive | Potency [19]: inactive

C=CC(C)(CCC=C(C)C)OC(=O)c1ccccc1 (stereo unspecified)
Potency [1]: inactive | Potency [2]: inactive | max response [3]: -13.6% | Potency [5]: inactive | Potency [6]: inactive | Potency [7]: inactive | Potency [8]: inactive | Potency [11]: inactive | Potency [12]: inactive | Potency [14]: inactive | Potency [15]: inactive | Potency [18]: inactive | Potency [19]: inactive

CCCCCCCCCCCCC(=O)O
Potency [1]: inactive | Potency [2]: inactive | max response [3]: 0.0822% | Potency [6]: inactive | Potency [7]: inactive | Potency [8]: inactive | Potency [9]: inactive | Potency [10]: inactive | Potency [11]: inactive | Potency [12]: inactive | Potency [14]: inactive | Potency [15]: inactive | Potency [16]: inactive | Potency [17]: inactive | Potency [18]: inactive | Potency [19]: inactive

Cc1ccc(O)c([C@H](CCN(C(C)C)C(C)C)c2ccccc2)c1
Potency [1]: inactive | Potency [2]: inactive | Potency [4]: inactive | Potency [5]: inactive | Potency [6]: inactive | Potency [7]: 21.3 µM (active) | Potency [8]: 23.9 µM (active) | Potency [10]: inactive | Potency [11]: inactive | Potency [12]: 21.3 µM (active) | Potency [13]: inactive | Potency [15]: inactive | Potency [17]: inactive | Potency [18]: inactive | Potency [19]: inactive

CCCCc1cc2ccccc2c(OCCN(C)C)n1
Potency [2]: inactive | Potency [6]: inactive | Potency [9]: inactive | Potency [10]: 21.3 µM (active) | Potency [11]: inactive | Potency [14]: inactive | Potency [17]: inactive | Potency [18]: inactive | Potency [19]: inactive

O=C(NS(=O)(=O)/C=C/c1cccs1)c1ccc(F)cc1Br
Potency [1]: inactive | Potency [2]: inactive | Potency [4]: inactive | Potency [5]: inactive | Potency [6]: inactive | Potency [7]: inactive | Potency [8]: inactive | Potency [9]: 19.5 µM (active) | Potency [10]: inactive | Potency [11]: inactive | Potency [12]: inactive | Potency [13]: inactive | Potency [14]: inactive | Potency [15]: inactive | Potency [16]: inactive | Potency [17]: inactive | Potency [18]: 15.5 µM (active) | Potency [19]: inactive

CCOC(=O)CC(C)C
Potency [1]: inactive | Potency [2]: inactive | max response [3]: 6.18% | Potency [5]: inactive | Potency [6]: inactive | Potency [7]: inactive | Potency [8]: inactive | Potency [9]: inactive | Potency [10]: inactive | Potency [11]: inactive | Potency [12]: inactive | Potency [13]: inactive | Potency [14]: inactive | Potency [15]: inactive | Potency [16]: inactive | Potency [17]: inactive | Potency [18]: inactive | Potency [19]: inactive

COC(=O)CSc1cc(N=c2sc(=O)n3n2CCCC3)c(F)cc1Cl
Potency [1]: inactive | Potency [2]: inactive | max response [3]: 3.98% | Potency [5]: inactive | Potency [6]: inactive | Potency [7]: inactive | Potency [8]: inactive | Potency [9]: inactive | Potency [10]: inactive | Potency [11]: inactive | Potency [12]: inactive | Potency [14]: inactive | Potency [15]: inactive | Potency [18]: inactive | Potency [19]: inactive
